Inconclusive results are not listed. Calls of active or inactive are those of the source. Unless noted, calls follow the shape of the dose curve; as a rule, active = well fitted curve in the direction sought with a large enough effect; inconclusive = small, poorly fitted or top-dose-only effect, or another doubt; inactive = no such curve, though single readings can be large; an effect the other way counts as inactive or inconclusive.

Assay [1] deals with Methanococcus maripaludis chaperonin (MmCpn) (UniProt Q6LX38). Put plainly: High-Throughput Screening for Modulators of Cytosolic Chaperonin Activity: MmCpn Primary Screen (AID 488978).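 Also: 50 nM MmCpn enzyme hydrolysing 30 µM ATP at 37 °C; 0% is about no effect.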 The gist of the method: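 Measures ATPase turnover of the M. maripaludis chaperonin (50 nM final) against 30 uM ATP over 10 min at 37C, with compound added 5 min beforehand at room temperature. ADP is quantified by HTRF immunodetection.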

Assay [2] addresses Transient receptor potential cation channel subfamily V member 1 (Homo sapiens) (UniProt Q8NER1). Put plainly: HTS Assay for Compounds that Act as Enhancers of the Vanilloid Receptor 1 (AID 488979). Also: 0% is about no effect. In a few lines: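 TRPV1-expressing cells loaded with Fluo-8 calcium dye; compounds added and calcium influx read kinetically for 3 min (agonist phase), then capsaicin at EC20 added and read 2 min more for enhancement. Fluorescence ex 480/em 520 nm.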

Assay [3] has as its target Thyrotropin receptor (Homo sapiens) (UniProt P16473). In words: qHTS Assay for Antagonists of the Thyroid Stimulating Hormone Receptor (AID 488980). Also: series mostly up to about 58 µM; 0% is about no effect. In a few lines:
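Cells expressing human TSHR (HEK293) are dispensed in HBSS/HEPES containing 70 uM RO 20-1724, compound is added, then TSH at EC80 (4 nM final). Antibody in lysis buffer follows, 30 minutes at room temperature before HTRF detection.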

Assay [4] concerns the target D(1A) dopamine receptor (Homo sapiens) (UniProt P21728). In words: HTS Assay for Allosteric Agonists of the Human D1 Dopamine Receptor: Primary Screen for Agonists (AID 488981). Also: 0% is about no effect. The gist of the method: (§1)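 Tetracycline-induced HEK293 T-REx cells force-coupled to calcium signalling were incubated overnight at 30 C and dye-loaded at room temperature. Calcium flux over 180 s after compound addition flagged agonists; a further 180 s read after EC20 dopamine flagged potentiators.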

Assay [5] shares this target. Put plainly: HTS Assay for Allosteric Agonists of the Human D1 Dopamine Receptor: Primary Screen for Potentiators (AID 488982). Also: 0% is about no effect. In a few lines:
as §1

Assay [6] has the same target. Put plainly: HTS Assay for Allosteric Agonists of the Human D1 Dopamine Receptor: Primary Screen for Antagonists (AID 488983).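 Also: calcium flux response to an EC80 dopamine challenge measured with no-wash dye; nearly all actives have a fitted effect of over 65% in size.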 Also: potency is read from the fitted curve at half-maximal effect. In a few lines: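 Calcium-flux read-out in inducible HEK293 T-REx cells expressing D1, dye-loaded 30–90 min at room temperature. Kinetic reads: 180 s after compound (agonist phase), then 180 s after an EC80 dopamine challenge.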
Assay [7] can be described thus: Validation screen for small molecules that induce genotoxicity in human embryonic kidney (HEK293T) cells expressing luciferase-tagged ELG1 (AID 493106). Also: 0% is about no effect. The gist of the method: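 ELG1-luciferase reporter readout (ONE-Glo, 30 min, room temperature) after 16 hr compound treatment at 37 °C of HEK293T cells at 2,000 per well. Rising luminescence flags genotoxic stress.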

The target in assay [8] is Thyrotropin-releasing hormone receptor (Homo sapiens) (UniProt P34981). In words: qHTS for Small Molecule Agonists and Allosteric Enhancers of Human TRH Receptor: Validation Screen for Agonists (AID 493127;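 active = calcium activation more than 3 SD above the typical response in the agonist read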;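 also: intracellular calcium rise by fluo-8 fluorescence before TRH EC20 addition; 0% is about no effect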). The following applies: TRH receptor agonist cell assay; at 2 µM; stronger effect = higher value. In a few lines:
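Compound-evoked intracellular calcium release in fluo-8-loaded TRHR cells, read kinetically on FDSS (Ex 480/Em 530, 1 s/cycle) after 23 nL pintool transfer. Agonist phase preceded 10 nM TRH EC20 addition.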

Assay [9] is described as follows: Nrf2 qHTS screen for inhibitors: Validation (AID 493153; active = well fitted inhibition curve with a large enough effect in the main read-out, with a control signal flat, not every such curve was filed as active). The settings on record: Potency: luciferase luminescence; viability change: measured here: cytotoxicity max response. The gist of the method: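 Concentration-response on A549 ARE_Fluc reporter cells exposed 18-24 h at 37 C, 5% CO2. Cytotoxicity read first by CellTiter-Fluor fluorescence (Ex 405/Em 525), then Nrf2 inhibition by BugLite luminescence after 15 min.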

The target in assay [10] is Galactokinase (Homo sapiens) (UniProt P51570). Put plainly: qHTS Validation Assay for Inhibitors of Human Galactokinase (GALK) (AID 493189). Also: 0% is about no effect. The gist of the method:
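Compounds were pin-transferred into ATP buffer, then GALK-galactose mix was added (final 5 nM enzyme, 100 uM galactose, 35 uM ATP). After 1 h at room temperature, remaining ATP was measured luminescently.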

Assay [11] concerns the target Phosphoglycerate kinase, glycosomal (Trypanosoma brucei brucei) (UniProt P07378). Put plainly: qHTS Validation Assay to Find Inhibitors of Phosphoglycerate Kinase (AID 504547).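 Also: control wells lack PGK and mark full inhibition.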 In a few lines: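 In TEA buffer (100mM, pH 7.6) containing 5mM MgCl2 and 0.01% Tween-20, the GAPDH-coupled PGK reaction proceeded for 60 minutes at room temperature before a single luminescence reading using Kinase-Glo Plus.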

Assay [12] can be described thus: qHTS for Inhibitors of ATXN expression: Validation of Cytotoxic Assay (AID 588349). Also: % is scaled to controls: 0 for no effect and ±100 for the full control effect. In a few lines:
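Cytotoxicity counter-screen: ATP-based luminescent viability (CellTiter Glo) after 72 hr exposure of HEK293 cells to a compound titration at 37 degrees C.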

A short description of assay [13]: Validation screen for small molecules that induce DNA re-replication in SW480 colon adenocarcinoma cells (AID 504364). Also: 0% is about no effect. The gist of the method:
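Image-based DNA content read-out: Hoechst stain 40 min, total nuclear fluorescence intensity (ex 405 nm, em 500-530 nm) after 48 h compound exposure of 250 SW480 cells/well at 37 C, 5% CO2, versus DMSO vehicle.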

Assay [14] addresses Peptidyl-prolyl cis-trans isomerase NIMA-interacting 1 (Homo sapiens) (UniProt Q13526). In words: qHTS Validation Assay to Find Inhibitors of Pin1 (AID 504536; active = well fitted inhibition curve with a large enough effect in the polarisation, with a control signal flat, not every such curve was filed as active; the % refers to the polarisation;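 also: 0% = full Pin1 enzyme wells and -100% = no-enzyme wells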). The gist of the method: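 Fluorescence polarization competition: compounds (titration) displace HiFluor-488-labeled Pin1-1b peptide from Pin1 (0.3 uM final) in pH 7.5 HEPES buffer with DTT, 10 min at room temperature; %Activity normalized to no-enzyme wells, curves fitted.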

Assay [15] concerns the target Ubiquitin carboxyl-terminal hydrolase 1 (Homo sapiens) (UniProt O94782). Put plainly: Inhibitors of USP1/UAF1: Pilot qHTS (AID 504865).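 Also: rhodamine fluorescence freed from ubiquitin-rhodamine substrate followed over time; top concentration of the series differs between compounds; % is scaled to controls: 0 for no effect and ±100 for the full control effect; nearly all actives have a fitted effect of over 35% in size.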 In a few lines:
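Kinetic fluorescence assay: 1nM USP1/UAF1, 15 min compound preincubation, then 150nM Ub-Rho; 480/540 nm.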

Assay [16] concerns the target ATPase family AAA domain-containing protein 5 (Homo sapiens) (UniProt Q96QE3). Put plainly: Validation screen for small molecules that inhibit ELG1-dependent DNA repair in human embryonic kidney (HEK293T) cells expressing luciferase-tagged ELG1 (AID 493107).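 Also: series mostly up to about 46 µM; % is scaled to controls: 0 for no effect and ±100 for the full control effect; inhibitors lower the ELG1-luciferase luminescence signal; nearly all actives have a fitted effect of over 70% in size.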 The gist of the method: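 Luciferase read-out, ONE-Glo, 30 min at room temperature, follows 16 h co-exposure at 37 C of compound and the DNA-damaging agent 5-fluorouridine. Cells: HEK293T with ELG1-luciferase fusion, 2,000 per well, DMSO as vehicle.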

A short description of assay [17]: qHTS for Inhibitors of Cell Surface uPA Generation: Validation Assay (AID 493164).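 Also: RAW 264.7 macrophage cells exposed to compound for 18 h; 0% is about no effect.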 In a few lines: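 ATP-Lite luminescence read-out: ATP remains high when uPA activity-dependent LF translocation into the cytoplasm is blocked. RAW 264.7 cells, 18 h compound exposure at 37 C; 7-point titration, 2.45 nM to 38.3 uM final.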
In assay [18] the target is phosphoglycerate mutase (Leishmania major) (UniProt Q4Q090). Put plainly: qHTS Validation Assay to Find Inhibitors of Phosphoglycerate Mutase (AID 504548). Also: series mostly up to about 58 µM; % is scaled to controls: 0 for no effect and ±100 for the full control effect. The following applies: Potency: inhibition qHTS. The gist of the method:
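Lm PGAM 1.25nM final; 100 mM TEA pH 7.6, 5 mM MgCl2, 0.01% Tween-20; 45 min RT; Kinase-GloPlus, 10 min; end-point luminescence. Enzyme-free wells as negative controls.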

Sequence of Ubiquitin carboxyl-terminal hydrolase 1 (Homo sapiens) (O94782 whole entry, looked up): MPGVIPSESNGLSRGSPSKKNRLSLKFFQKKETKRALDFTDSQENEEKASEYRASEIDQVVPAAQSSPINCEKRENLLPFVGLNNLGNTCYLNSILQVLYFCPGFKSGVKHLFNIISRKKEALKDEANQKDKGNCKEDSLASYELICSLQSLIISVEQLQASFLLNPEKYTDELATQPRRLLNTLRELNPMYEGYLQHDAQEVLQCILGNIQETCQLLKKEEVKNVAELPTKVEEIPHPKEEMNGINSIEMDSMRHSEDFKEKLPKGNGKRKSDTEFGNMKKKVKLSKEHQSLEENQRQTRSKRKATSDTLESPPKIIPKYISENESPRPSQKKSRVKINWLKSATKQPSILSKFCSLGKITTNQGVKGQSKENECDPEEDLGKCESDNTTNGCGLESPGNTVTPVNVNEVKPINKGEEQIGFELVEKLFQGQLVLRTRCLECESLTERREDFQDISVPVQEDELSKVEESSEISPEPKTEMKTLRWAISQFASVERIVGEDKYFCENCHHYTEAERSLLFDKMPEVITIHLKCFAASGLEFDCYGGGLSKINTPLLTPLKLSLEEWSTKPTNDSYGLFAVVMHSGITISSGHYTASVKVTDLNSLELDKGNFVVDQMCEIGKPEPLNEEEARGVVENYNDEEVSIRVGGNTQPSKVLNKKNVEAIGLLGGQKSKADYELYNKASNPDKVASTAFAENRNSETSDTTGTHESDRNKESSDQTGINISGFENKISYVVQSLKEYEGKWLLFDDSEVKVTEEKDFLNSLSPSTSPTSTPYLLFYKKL
Sequence of Galactokinase (Homo sapiens) (P51570 whole entry, looked up): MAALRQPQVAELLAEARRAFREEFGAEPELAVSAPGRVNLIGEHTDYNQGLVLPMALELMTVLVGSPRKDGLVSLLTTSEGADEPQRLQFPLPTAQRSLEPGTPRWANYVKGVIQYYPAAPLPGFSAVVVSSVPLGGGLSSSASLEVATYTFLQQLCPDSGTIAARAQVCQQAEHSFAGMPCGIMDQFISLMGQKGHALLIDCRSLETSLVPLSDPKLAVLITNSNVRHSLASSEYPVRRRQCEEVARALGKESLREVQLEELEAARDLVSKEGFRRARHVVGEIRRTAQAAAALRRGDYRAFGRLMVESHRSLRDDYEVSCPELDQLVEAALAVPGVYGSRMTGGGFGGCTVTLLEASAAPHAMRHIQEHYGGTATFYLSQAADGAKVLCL
Sequence of ATPase family AAA domain-containing protein 5 (Homo sapiens) (Q96QE3 whole entry, looked up, the tested form may be a part): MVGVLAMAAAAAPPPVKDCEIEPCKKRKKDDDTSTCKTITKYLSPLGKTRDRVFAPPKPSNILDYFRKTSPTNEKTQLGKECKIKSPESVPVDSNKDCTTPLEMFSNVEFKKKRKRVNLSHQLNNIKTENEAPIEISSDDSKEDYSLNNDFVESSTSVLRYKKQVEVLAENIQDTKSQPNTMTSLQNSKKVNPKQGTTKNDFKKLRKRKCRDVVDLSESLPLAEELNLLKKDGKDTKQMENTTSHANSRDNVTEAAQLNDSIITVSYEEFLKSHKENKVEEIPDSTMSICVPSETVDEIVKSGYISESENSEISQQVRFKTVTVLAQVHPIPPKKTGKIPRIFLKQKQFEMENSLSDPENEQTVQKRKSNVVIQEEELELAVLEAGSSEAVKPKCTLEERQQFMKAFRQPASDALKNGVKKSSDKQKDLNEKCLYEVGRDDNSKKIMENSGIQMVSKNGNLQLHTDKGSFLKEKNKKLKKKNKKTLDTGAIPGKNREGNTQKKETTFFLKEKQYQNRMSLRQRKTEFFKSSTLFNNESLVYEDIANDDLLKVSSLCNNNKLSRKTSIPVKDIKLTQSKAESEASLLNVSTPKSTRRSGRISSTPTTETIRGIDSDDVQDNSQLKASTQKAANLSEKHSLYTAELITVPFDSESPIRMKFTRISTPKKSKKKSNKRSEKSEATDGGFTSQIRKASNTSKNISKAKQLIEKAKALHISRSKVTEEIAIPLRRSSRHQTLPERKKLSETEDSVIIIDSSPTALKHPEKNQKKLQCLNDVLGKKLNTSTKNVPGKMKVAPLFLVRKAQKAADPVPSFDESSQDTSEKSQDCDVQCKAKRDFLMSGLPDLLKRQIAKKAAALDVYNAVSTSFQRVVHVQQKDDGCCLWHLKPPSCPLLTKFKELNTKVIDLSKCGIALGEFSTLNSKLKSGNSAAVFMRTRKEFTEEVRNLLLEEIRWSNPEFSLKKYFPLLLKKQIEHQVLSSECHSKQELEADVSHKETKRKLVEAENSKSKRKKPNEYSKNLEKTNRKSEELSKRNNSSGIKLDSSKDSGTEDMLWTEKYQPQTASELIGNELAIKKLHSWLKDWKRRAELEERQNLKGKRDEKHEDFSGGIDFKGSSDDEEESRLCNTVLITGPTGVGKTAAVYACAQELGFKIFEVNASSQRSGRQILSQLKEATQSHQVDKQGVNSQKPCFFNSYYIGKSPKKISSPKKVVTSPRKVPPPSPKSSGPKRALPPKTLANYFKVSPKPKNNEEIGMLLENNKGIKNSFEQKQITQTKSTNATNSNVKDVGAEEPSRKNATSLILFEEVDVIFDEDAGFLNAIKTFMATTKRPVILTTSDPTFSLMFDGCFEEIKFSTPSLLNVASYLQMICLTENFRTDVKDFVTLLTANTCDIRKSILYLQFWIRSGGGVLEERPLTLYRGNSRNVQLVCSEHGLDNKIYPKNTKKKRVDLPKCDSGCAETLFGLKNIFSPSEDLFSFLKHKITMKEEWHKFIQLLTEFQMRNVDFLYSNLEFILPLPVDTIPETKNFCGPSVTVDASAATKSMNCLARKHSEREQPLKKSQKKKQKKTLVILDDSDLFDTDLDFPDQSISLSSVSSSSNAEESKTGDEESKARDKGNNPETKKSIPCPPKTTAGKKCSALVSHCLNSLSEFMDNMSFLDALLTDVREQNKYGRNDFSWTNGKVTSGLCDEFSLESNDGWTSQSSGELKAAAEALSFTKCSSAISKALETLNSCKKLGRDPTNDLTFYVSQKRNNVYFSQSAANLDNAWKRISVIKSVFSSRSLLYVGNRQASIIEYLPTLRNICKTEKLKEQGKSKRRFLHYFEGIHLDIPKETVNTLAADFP
Sequence of D(1A) dopamine receptor (Homo sapiens) (P21728 whole entry, looked up): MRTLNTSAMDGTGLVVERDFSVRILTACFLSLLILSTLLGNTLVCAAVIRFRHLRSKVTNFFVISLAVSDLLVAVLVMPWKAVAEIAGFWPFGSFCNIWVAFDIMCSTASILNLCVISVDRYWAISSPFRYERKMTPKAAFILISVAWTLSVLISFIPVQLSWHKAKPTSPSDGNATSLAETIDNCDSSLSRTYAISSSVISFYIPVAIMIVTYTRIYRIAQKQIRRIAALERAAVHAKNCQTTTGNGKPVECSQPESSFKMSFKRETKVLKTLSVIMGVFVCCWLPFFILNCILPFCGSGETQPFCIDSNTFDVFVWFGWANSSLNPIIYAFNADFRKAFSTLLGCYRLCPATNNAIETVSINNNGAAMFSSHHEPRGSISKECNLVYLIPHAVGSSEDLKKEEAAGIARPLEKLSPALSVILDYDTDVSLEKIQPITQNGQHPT
Sequence of Thyrotropin receptor (Homo sapiens) (P16473 whole entry, looked up): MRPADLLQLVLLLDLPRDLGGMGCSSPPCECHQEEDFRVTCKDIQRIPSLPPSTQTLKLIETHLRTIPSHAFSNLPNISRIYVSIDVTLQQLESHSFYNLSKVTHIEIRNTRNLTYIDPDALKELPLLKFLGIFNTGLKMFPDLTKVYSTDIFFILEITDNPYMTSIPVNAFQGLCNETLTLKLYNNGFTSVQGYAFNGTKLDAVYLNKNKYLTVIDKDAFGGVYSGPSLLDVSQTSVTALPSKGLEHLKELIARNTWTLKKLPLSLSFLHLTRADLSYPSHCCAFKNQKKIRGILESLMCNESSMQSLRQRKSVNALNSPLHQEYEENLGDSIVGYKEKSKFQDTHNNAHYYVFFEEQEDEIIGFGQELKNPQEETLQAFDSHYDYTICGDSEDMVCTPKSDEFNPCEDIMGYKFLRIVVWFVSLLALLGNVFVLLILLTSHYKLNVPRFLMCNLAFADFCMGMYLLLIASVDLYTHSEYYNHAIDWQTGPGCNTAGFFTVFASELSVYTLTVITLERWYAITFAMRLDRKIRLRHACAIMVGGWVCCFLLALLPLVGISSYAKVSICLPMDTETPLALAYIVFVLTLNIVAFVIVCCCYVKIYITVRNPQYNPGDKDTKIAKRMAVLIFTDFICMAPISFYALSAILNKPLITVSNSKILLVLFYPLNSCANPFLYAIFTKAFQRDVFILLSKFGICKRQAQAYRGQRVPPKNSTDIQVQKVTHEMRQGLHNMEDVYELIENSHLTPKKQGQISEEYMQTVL
Sequence of Phosphoglycerate kinase, glycosomal (Trypanosoma brucei brucei) (P07378 whole entry, looked up): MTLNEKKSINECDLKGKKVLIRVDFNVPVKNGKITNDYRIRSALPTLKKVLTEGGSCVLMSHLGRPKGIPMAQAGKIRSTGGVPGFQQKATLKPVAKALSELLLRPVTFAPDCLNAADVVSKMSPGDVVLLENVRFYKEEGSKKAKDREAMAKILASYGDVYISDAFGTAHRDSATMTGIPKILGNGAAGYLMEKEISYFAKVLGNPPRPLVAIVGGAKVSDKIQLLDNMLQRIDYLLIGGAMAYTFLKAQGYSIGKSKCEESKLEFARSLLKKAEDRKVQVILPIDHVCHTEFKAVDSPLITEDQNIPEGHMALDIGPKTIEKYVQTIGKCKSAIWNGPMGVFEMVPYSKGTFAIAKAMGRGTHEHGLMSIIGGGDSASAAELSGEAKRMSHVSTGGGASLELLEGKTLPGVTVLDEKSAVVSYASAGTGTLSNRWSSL
Sequence of Peptidyl-prolyl cis-trans isomerase NIMA-interacting 1 (Homo sapiens) (Q13526 whole entry, looked up): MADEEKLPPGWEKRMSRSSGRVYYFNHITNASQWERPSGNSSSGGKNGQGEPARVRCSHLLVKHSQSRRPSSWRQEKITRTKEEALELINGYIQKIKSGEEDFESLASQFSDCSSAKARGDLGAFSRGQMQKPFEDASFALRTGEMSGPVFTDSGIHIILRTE

Turning to `Oc1cc2c(cc1O)CN(C(=S)NCCc1ccc(Cl)cc1)CCC2`, the compound was classed as inactive in assay [1], in [2] and in assay [3]. For the same compound, the Potency entry in assay [4], in assay [5], in assay [7], in assay [9], in assay [10] and in [11] was “inactive” in each case. In assay [12], the Potency entry is “inactive”. Also, in assay [6], the Potency is 2000 nM (active). Further, in [8], the activation was 2.62% (inactive). For the same compound, the viability change in assay [9] was -1.93%.

On to `O=c1[nH]c2cc([N+](=O)[O-])c([N+](=O)[O-])cc2[nH]c1=O`, for which the outcome in assay [1], in assay [2] and in assay [3] was inactive. Also, the Potency result in [4], in assay [5], in assay [6], in assay [7], in assay [9] and in assay [10] was “inactive” throughout. Moreover, the Potency result in assay [13], in assay [14], in [11], in [15] and in [12] was “inactive” throughout. The activation in assay [8] was 1.31% (inactive). In addition, the viability change in assay [9] worked out at 0.435%.

As to `COc1cc2c(CCNC(C)=O)c[nH]c2cc1Cl`, the compound was called inactive in assay [1], in assay [2], in assay [3] and in [17]. For the same compound, the Potency entry in [4], in assay [5], in assay [6], in assay [7], in [16] and in assay [9] was “inactive” in each case. For the same compound, the Potency result in assay [10], in [13], in assay [14], in assay [11], in assay [18] and in assay [15] was “inactive” in each case. Further, the Potency result in [12] is “inactive”. In assay [8], the activation was 0.375% (inactive). Moreover, the viability change in assay [9] came out at 2.33%.

Take `O=C1NC(O)=NC1(c1ccccc1)c1ccccc1`: the result in [1], in assay [2] and in [3] was inactive. Besides, the Potency entry in [4], in assay [5], in assay [6], in [7], in [16] and in assay [10] was “inactive” throughout. The Potency entry in assay [13], in assay [11], in [18] and in assay [15] was “inactive” in each case. Also, the activation in [8] was 0.125% (inactive).

In the case of `O=C(O)CNC(=O)C(CS)Cc1ccccc1` (stereo unspecified), the call in assay [1], in assay [2], in assay [3] and in assay [17] was inactive. Moreover, the Potency entry in assay [4], in assay [5], in assay [6], in assay [7], in [16] and in assay [9] was “inactive” each time. For the same compound, the Potency result in assay [10], in assay [13], in assay [14], in assay [11], in assay [18] and in [12] was “inactive” each time. In addition, the activation in assay [8] is 0.625% (inactive). Moreover, the viability change in assay [9] was 2.31%.

As to `COC(=O)c1c(C)[nH]c(C)c1C(=O)c1ccccc1Cc1ccccc1`, the call in [1], in assay [2], in [3] and in [17] was inactive. The Potency entry in assay [4], in [5], in [6], in [7], in [9] and in assay [10] was “inactive” in each case. Besides, the Potency entry in assay [13], in assay [14], in assay [11], in assay [18] and in [12] was “inactive” throughout. Besides, in assay [8], the activation is 7.25% (inactive). Moreover, the viability change in assay [9] was -8.95%.

As to `CN(C)C(N)=NCCC[C@H](N)C(=O)O`, the result in assay [1], in [2], in assay [3] and in assay [17] was inactive. Also, the Potency entry in assay [4], in assay [5], in [6], in assay [7], in assay [16] and in assay [9] was “inactive” each time. Also, the Potency entry in assay [10], in assay [13], in assay [14], in assay [11], in assay [18] and in assay [15] was “inactive” each time. In addition, the Potency result in assay [12] is “inactive”. For the same compound, in assay [8], the activation was 0.188% (inactive). The viability change in [9] was -5.79%.

The values are drawn from PubChem BioAssay (NCATS).
